# From the OligoGym collection
# Biological target: ITGAM
# Assay: pooled miR-30 sensor sort-seq; sequence = guide strand
# Conditions: shRNA
# Note: reference of the scale not given here.
row,Sequence,sensor-assay potency score (higher = more potent)
1,TTAAACAAGATCTCAGCTGTGC,0.114
2,TTAGAGTCTACATCAAACGTGA,0.224
3,TCAGTGTCCAAGTTGAACCCAT,-0.0132
4,TTGAACTCCATGATTGCCTTGA,0.856
5,TTGCTGTCCACGTCCACGGAGC,-1.3

# Biological target: ITLN1
# Assay: as above
# Conditions: shRNA
row,Sequence,sensor-assay potency score (higher = more potent)
1,TTTCACTGGATATTTCTGGTAG,0.272
2,TGCACTAGGACATTCGTCTTTG,-0.456
3,TAACATTCTAGCTACTGGGTAA,-0.292
4,TTCGTCTTTGATTTCCTTGCAG,0.319
5,TCGTCTTTGATTTCCTTGCAGC,-0.887
6,TTCCATATCCACTCCAATCAAA,-1.07
7,TTGTCAGTCCAACACTTTCCTT,-1.43
8,TGTCAGTCCAACACTTTCCTTC,0.0274
9,TAGACCACAGGGATCACCGGGC,0.112
10,ATGCACTAGGACATTCGTCTTT,-0.936
11,TGAACTGAACAAATCCCGCAGT,0.114
12,TTAGCCTCATCTGTACTCCATC,-0.855

# Biological target: ITPRIP
# Assay: as above
# Conditions: shRNA
row,Sequence,sensor-assay potency score (higher = more potent)
1,TTGAAGGGCATGAACTTCCCTG,0.113
2,TTCAAGTACAGACTGGATCTGG,0.622
3,TTTTCAGTGAACTTTCTCCTGG,-0.029
4,TTGGTCTTGCCGCAGATGCAGC,-1.52
5,TAGGAGGTGCAGTAGGGCCGTC,-0.656
6,TTCTTCTGGAGCAAGCTCTTCT,-0.26
7,TTGAGCATCTCATAGAAGGAGT,-0.45
8,TGAACGGAACTTGATCTTCAGG,-1.39
9,TAAGGCAGCATGAAACACCAAG,-0.493
10,TTAGAAGCAGCTTTGGTGCAGA,0.222
11,TTGATCTTCAGGGACCCCGGGC,-0.883
12,TTTAGTGTCGTCCTGAGGAAGT,-0.751

# Biological target: JAM3
# Assay: as above
# Conditions: shRNA
row,Sequence,sensor-assay potency score (higher = more potent)
1,TTATTGTTGATGAAGTAGCCAC,-0.389
2,TTGTTGATGAAGTAGCCACGTC,-0.698
3,TAAAGGGCTGAGTCTCTCCGTG,-0.394
4,TTTCCTTGCGGTCATTTCGAGC,-1.23
5,TGAGTGTCTAGCTCTGTCCGAG,-0.68
6,TTCCACACTTTCAAATTCCTGT,0.0526
7,TTCTGAATGAGTGTCTAGCTCT,-0.216
8,TTGATGAAGTAGCCACGTCTGT,-0.852
9,TTCACTTGCACAGTTAACTCGA,0.721
10,TTCATCTTGAATTTTCTTCCAC,0.166
